# Bioassay records from PubChem BioAssay.
# HttQ103 aggreg: inhibitors of mutant huntingtin aggregate formation in PC12 cells | Potency, µM (titrated, usually from 46.1 µM), inactives show at the highest dose activity change, negative = inhibition, most hits filed as inhibitors | AID 1688 | 220,000 tested, 1.1% active | PC12 HttQ103-GFP aggregates, Acumen cytometry, 40 h; note: potency is the fitted concentration of half-maximal effect; % is set by controls: 0 for no effect and ±100 for the full control effect; nearly all actives have a fitted effect of over 60% in size
#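 PC12/HTTQ103-GFP, ecdysone-inducible; teb 100 nM; cpd qHTS titration; GFP aggregates read on laser cytometer, Ex 488/Em 500-530 nm.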
# ALDH1A1 block: inhibitors of human aldehyde dehydrogenase 1A1 | P00352 | Purified ALDH1A1, NADH fluorescence, propionaldehyde substrate | Potency, µM (series often up to 75.3 µM), for the others: at the highest dose activity, negative = inhibition, usual class: inhibitors | 220,000 tested, 7.3% active | AID 1030; active = well fitted inhibition curve with a large enough effect, not every such curve was filed as active; inconclusive = small, poorly fitted or top-dose-only effect, or another doubt; inactive = no such curve, though single readings can be large or run the other way;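 note: potency is the fitted concentration of half-maximal effect; plate controls were no enzyme wells and a reference inhibitor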
# Target sequence (P00352 whole entry, looked up): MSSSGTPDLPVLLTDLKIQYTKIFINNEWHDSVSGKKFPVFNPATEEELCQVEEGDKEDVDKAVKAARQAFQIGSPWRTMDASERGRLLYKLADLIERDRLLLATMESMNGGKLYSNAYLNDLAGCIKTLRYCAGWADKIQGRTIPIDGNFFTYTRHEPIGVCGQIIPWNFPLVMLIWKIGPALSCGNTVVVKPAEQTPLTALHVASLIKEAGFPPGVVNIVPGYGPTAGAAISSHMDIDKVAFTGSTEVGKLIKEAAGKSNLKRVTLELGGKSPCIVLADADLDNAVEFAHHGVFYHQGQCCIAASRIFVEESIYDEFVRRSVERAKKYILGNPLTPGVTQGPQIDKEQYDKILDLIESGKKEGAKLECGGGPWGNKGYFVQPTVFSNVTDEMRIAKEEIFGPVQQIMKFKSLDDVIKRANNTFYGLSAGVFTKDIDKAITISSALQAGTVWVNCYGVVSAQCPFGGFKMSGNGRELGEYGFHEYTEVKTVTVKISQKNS
# HPGD inh: blocks human HPGD enzyme activity; purified HPGD, NADH fluorescence kinetic, PGE2 substrate; Potency, µM, for inactives: at the highest dose activity change, negative = inhibition, usual class: inhibitors; 150,000 tested, 4.3% active; active = well fitted inhibition curve with a large enough effect, not every such curve was filed as active; inconclusive = small, poorly fitted or top-dose-only effect, or another doubt; inactive = no such curve, though single readings can be large or run the other way; note: potency is the fitted concentration of half-maximal effect; % is set by controls: 0 for no effect and ±100 for the full control effect
#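 NADH formation kinetics: reaction with 30 uM PGE2 and 1 mM NAD+ (final), 20 nM enzyme, Tris-HCl pH 8 with Tween 20, after 15 min compound preincubation at room temperature. Fluorescence change, last versus first of five reads.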
# PNC assembly inh: perinucleolar compartment assembly inhibition | PC3M PTB-GFP, PNC prevalence imaging, 16 h; stronger effect = lower value | activity change (PNC), negative = inhibition, % at 10 µM | 140,000 tested, 3.1% active | AID 2417;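 active = readout at or below -70, meaning at least 70% loss of cells showing the perinucleolar compartment, a nuclear body marking cancer cells; inconclusive = readout between -30 and a set limit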;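 note: plate controls were DMSO wells for no effect and camptothecin positive control wells for full effect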
#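 Compounds are pinned in duplicate onto adhered PC3M cells stably expressing GFP-tagged PTB and incubated 16 h at 37 C. Cells are then fixed, nuclei stained with Hoechst, and PNC-positive cells counted.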
# CBFb-RUNX1 inh: inhibitors of human CBF-beta and RUNX1 interaction; AlphaScreen CBFb-His/RUNX1-biotin binding, biochemical; Potency, µM (series often up to 59.8 µM), for the others: at the highest dose activity, negative = inhibition, most hits filed as inhibitors; AID 1477; 230,000 tested, under 10 active; note: % of control where 0% means no effect
#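 Interaction loss through any mechanism counts as activity. Pre-formed complex of His-CBF-beta and biotin-RUNX1 (30 nM apiece) is incubated with compound 15 min, then with 50 ng nickel and 50 ng streptavidin beads for 90 min before AlphaScreen detection.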
# HTT cytoprotect: protects HTT-Q103 PC12 cells, measured by ATP | PC12 HTT-Q103 induced, cytoprotection, ATP luminescence, 40 h | Potency, µM (series often up to 56.4 µM), without a hit: cytoprotection (ATP increase), usual class: activators | 230,000 tested, 0.14% active; note: potency is the fitted concentration of half-maximal effect; % of control where 0% means no effect; nearly all actives have a fitted effect of over 45% in size
#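 Readout: ATPlite luminescence (ATP level). Model: stable PC12, inducible Htt exon1 Q103-GFP. Inducer: tebufenozide, 100 nM final. Compounds: dose series. No G418 in medium.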
# The depositor's hits bear a star; ? = inconclusive; . = not tested or not shown; [ ] = dose if it differs, or a comment. Compounds with a hit are over-represented: about 11% of the library has one in this group of screens. Unless noted, calls come from the whole dose curve; as a rule, active = well fitted curve in the direction sought with a large enough effect; inconclusive = small, poorly fitted or top-dose-only effect, or another doubt; inactive = no such curve, though single readings can be large; an effect the other way counts as inactive or inconclusive.
SMILES,HttQ103 aggreg,ALDH1A1 block,HPGD inh,PNC assembly inh,CBFb-RUNX1 inh,HTT cytoprotect
Cc1cc(=O)oc2cc(OCC(=O)NCCc3nc4ccccc4[nH]3)ccc12,6.6%,?,?,-86.6*,-12.5%,8.7%
CN(Cc1ccccc1)S(=O)(=O)c1ccc(Cl)c(C(=O)OCC(N)=O)c1,5.2%[9.22 µM],.,.,.,11.6%,33.5%[10 µM]
COc1ccc(-n2c(SCC(=O)N3CCCC3)nc3c([nH]c4ccccc43)c2=O)cc1,.,.,.,.,.,-0.9%
CCC(Cl)CC(Cl)C(Cl)C(Cl)C(Cl)C(C)Cl (configuration not stated),.,?,-6.0%,.,12.5%[21.7 µM],6.3%
CCOC(=O)Cn1c(=O)c2c(nc3n2CCCCN3c2ccc(OCC)cc2)n(C)c1=O,.,.,.,.,.,14.6%[0.074 µM]
Cc1c(C(=O)OC(C)C)sc(NC(=O)C2CCCO2)c1C(=O)OC(C)C (configuration not stated),-8.5%,-12.3%,-8.3%,21.1,0.3%,-5.3%
CS(=O)(=O)Nc1cccc(-c2ccc3ncnc(NCc4cccnc4)c3c2)c1,.,6.1%,25.1µM*,.,.,-60.4%
O=C(O)c1cncc(C(=O)O)c1,.,5.3%[13.5 µM],-3.8%,.,.,-1.6%[10 µM]
c1ccc(CSc2ncnc3c2cnn3Cc2ccccc2)cc1,-20.8%,?,?,-111.7*,17.3%,-8.5%
CC(C)N(Cc1ccccc1)C(=O)COC(=O)/C=C/c1cnc2ccccc2n1,5.0%,15.8µM*,.,.,2.7%,-0.1%
CCC(C)n1c(=S)[nH]c2c(sc3ccc([N+](=O)[O-])cc32)c1=O (configuration not stated),10µM*,-0.5%,-3.9%,-15.0,?,18.4%[10 µM]
CCn1c(NC(=O)c2ccc(C)cc2)c2ccccc2nc1=O,3.0%,3.1%,0.5%,-90.4*,6.6%,5.7%[10 µM]
Cc1ccc(NC(=O)CS(=O)CC(=O)N(C(C)C(=O)NC2CCCCC2)C(C)(C)C)cc1 (configuration not stated),14.6%[9.22 µM],-4.6%,.,.,4.0%,7.4%[10 µM]
O=S1(=O)C2CC3CCC2(CN1Cc1cccc(F)c1)O3 (configuration not stated),.,.,.,.,-6.4%,.
COc1cccc(-c2ccc3ncnc(NCc4cccnc4)c3c2)c1,.,?,.,.,.,-118.0%
CCC(C)C(=O)Nc1nc(C)c(-c2csc(Nc3ccc(Cl)cc3)n2)s1 (configuration not stated),?,22.4µM*,?,35.1,-5.6%,-52.5%
CCCNC(=O)N(C)c1nncnc1C(=O)NC,-8.6%,-8.8%,-16.4%,-100.0*,2.2%,-1.0%
COc1ccc(N(C(C)C(=O)N/N=C/c2cc(Br)c(C)o2)S(C)(=O)=O)cc1 (configuration not stated),?,-1.5%,.,.,3.7%,0.891µM*
Cc1cc(OCC(=O)NC(C)c2ccccc2)ccc1[N+](=O)[O-] (configuration not stated),5.1%[9.22 µM],25.1µM*,.,.,-3.0%,13.5%
Cn1c(=O)c2c(ncn2CC(=O)Nc2ccccc2Sc2ccccc2)n(C)c1=O,-10.4%,?,-6.3%,?,3.8%,6.3%
Cc1cc(C)c[n+](C2=C([O-])c3ccccc3C(=O)/C2=N\S(=O)(=O)c2cccs2)c1,-11.0%,-9.5%,-12.5%,47.4,2.3%,-6.2%[1.9 µM]
c1ccc(Nc2nc(-c3ccoc3)nc3ccccc23)cc1,.,?,.,.,.,-1.0%
